Results published in PubChem BioAssay (NCI).
This is part of a sample that, as a whole, favours compounds with a hit. Of some 79,000 tested, about 15% had one in any assay. Calls of active or inactive are those of the source. Cut-off read from the data, not from the text of the source: active = growth inhibition above about 70%; inactive = the rest. Where a SMILES comes first, the peptide text is derived from it. The star is where a group is joined. Cbz = O=C(OCc1ccccc1)*

Experiments:
[1] = NCI Yeast Anticancer Drug Screen. Data for the rad50 strain (AID 155);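 note: 0% = growth of vehicle-only cultures of the same strain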; conditions: S. cerevisiae rad50 strain growth inhibition; at 50.0 µM; hits give high values
Outline: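 Vehicle-treated cultures provide the reference for the growth inhibition reported for compound-exposed, repair-deficient yeast.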

[2] = NCI Yeast Anticancer Drug Screen. Data for the mec2-1 strain (AID 157); conditions: S. cerevisiae mec2-1 strain, at 50.0 µM, hits give high values
Outline: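 Vehicle-treated cultures served as reference for growth inhibition of compound-exposed mec2-1 yeast.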

[3] = NCI Yeast Anticancer Drug Screen. Data for the sgs1 mgt1 strain (AID 161);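 note: 0% = growth of cultures given vehicle only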; conditions: S. cerevisiae sgs1 mgt1 strain, at 50.0 µM, hits give high values
Outline: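 Test agents were incubated with a DNA-repair-mutant yeast strain. Growth was then read and compared against vehicle-treated controls.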

[4] = NCI Yeast Anticancer Drug Screen. Data for the cln2 rad14 strain (AID 165);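 note: 0% = growth equal to vehicle treated cultures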; conditions: S. cerevisiae cln2 rad14 strain, at 50.0 µM, hits give high values
Outline: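 Each compound was tested on cln2 rad14 yeast. Inhibition of growth was calculated against vehicle-exposed controls.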

[5] = NCI Yeast Anticancer Drug Screen. Data for the bub3 strain (AID 167); conditions: S. cerevisiae bub3 mutant strain, at 50.0 µM, hits give high values
Outline: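 Mutant yeast screening strain plus compound; vehicle-treated cultures serve as the 0% inhibition reference.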

[6] = NCI Yeast Anticancer Drug Screen. Data for the mlh1 rad18 strain (AID 175); conditions: S. cerevisiae mlh1 rad18 strain growth inhibition; at 50.0 µM; hits give high values
Outline: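 Vehicle-treated cultures served as the reference for growth inhibition in a yeast strain carrying DNA damage repair alterations exposed to each compound.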

Measured: growth inhibition

CC(=O)NC(CCCCNC(=O)OCc1ccccc1)C(=O)O (stereo unspecified)
inactive: [1] -22.9% | [2] -12.9% | [3] -22.6% | [4] 11.9% | [5] -12.8% | [6] -32.8%

NOCCCCON
inactive: [1] -5.05% | [2] -6.8% | [3] 8.95% | [4] -66.8% | [5] 0.25% | [6] -7.05%

c1csc(-c2cc(-c3ccsc3)c(-c3ccsc3)s2)c1
inactive: [1] -37.5% | [2] -48.4% | [3] -33.6% | [4] -5.35% | [5] -15.9% | [6] -8.6%

CC(C)CCCC(C)C1CCC2C3CCC4CC5(C)C(CC4(C)C3CCC12C)C(=O)C5(Cl)Cl (stereo unspecified)
inactive: [1] 13.2% | [2] -2.7% | [3] -22.4% | [4] 0% | [5] -3.55% | [6] -27.9%

O=c1onc2c3ccccc3ncn12
inactive: [1] 15.2% | [2] 7.6% | [3] -21.2% | [4] -11.4% | [5] -8.6% | [6] 0.65%

Cc1[nH]c(=O)[nH]c(=O)c1C
inactive: [1] 4.05% | [2] -36.1% | [3] 1.8% | [4] 27.4% | [5] -11.9% | [6] 7.35%

CC(=O)/C(C)=C\c1ccc(C(C)C)cc1
inactive: [1] 8.85% | [2] -12.7% | [3] -10.9% | [4] -7.2% | [5] 10.9% | [6] -1.55%

Cc1nc(C)c(N2CCN(Cc3ccccc3)CC2)c(=O)[nH]1
inactive: [1] 8.65% | [2] 2.5% | [3] -45.1% | [4] 13% | [5] 17.4% | [6] -52.9%

CCNCC(=O)Nc1ccccc1C(=O)OCC
inactive: [1] -2.7% | [2] 14% | [3] 0.2% | [4] -22.5% | [5] 8.6% | [6] 10.1%

OCCCN=C1CCCCC1
inactive: [1] -3.4% | [2] -10.3% | [3] -35.5% | [4] -54.4% | [5] -11% | [6] -13.3%

CCC(C(=O)O)C1=CCCc2c(C)ccc(C)c21 (stereo unspecified)
inactive: [1] 23.6% | [2] 13.2% | [3] 21.6% | [4] 25.3% | [5] 11.7% | [6] 23.2%

CCN(CC)CCC(CCN(CC)CC)(COC(=O)c1ccc([N+](=O)[O-])cc1)c1ccccc1
inactive: [1] 19.7% | [2] 9.1% | [3] 20.1% | [4] -4.15% | [5] -0.55% | [6] 12.6%

COC(=O)C(=O)C(/C=N/C(=S)Nc1ccc(S(=O)(=O)Nc2nccs2)cc1)=C(\O)c1c(C)[nH]c2ccccc12
inactive: [1] 39.1% | [2] 23.8% | [3] 35% | [4] 5.2% | [5] 35.9% | [6] 29.8%

O=C1CCCCC1CO (stereo unspecified)
inactive: [1] -0.1% | [2] 1.5% | [3] -0.65% | [4] -5.5% | [5] 1.4% | [6] 2.3%

CC12CCC3[C@@H](CC3(C)C)C(O)(CCC1=O)C2 (stereo partly specified)
inactive: [1] -10.4% | [2] -9.35% | [3] -10.8% | [4] -23.9% | [5] -5.35% | [6] -57.1%

COc1ccc(COC(=O)NNC(=O)C2CSC(c3ccccc3)N2C(C)=O)cc1 (stereo unspecified)
inactive: [1] -23.4% | [2] 6.75% | [3] -15.8% | [4] 3.4% | [5] -8.9% | [6] -10.3%

CCN(CC)CCSCCSCCN(CC)CC
inactive: [1] -24.7% | [2] -1.55% | [3] -3.05% | [4] -39% | [5] 8.65% | [6] -10.3%

COC(=O)CCS/C=C/C(=O)O
inactive: [1] 11.1% | [2] -8.6% | [3] -2.4% | [4] -34.4% | [5] 4.25% | [6] 4.35%

Cc1cc(Br)ccc1N=c1scc(-c2ccc(Cl)cc2)n1C
inactive: [1] -22.2% | [2] -27.6% | [3] 4.45% | [4] 0.1% | [5] 16.1% | [6] 15.1%

OCCSc1ccc(Cl)cc1
inactive: [1] 14.4% | [2] 25.9% | [3] 5.95% | [4] -31.5% | [5] 12.8% | [6] 27.5%

COC(=O)c1ccc(/C2=c3\cc/c([n-]3)=C(\c3ccc(C(=O)OC)cc3)c3ccc([n-]3)/C(c3ccc(C(=O)OC)cc3)=c3/cc/c([n-]3)=C(\c3ccc(C(=O)OC)cc3)c3ccc2[n-]3)cc1.[Mn]
inactive: [1] 14.8% | [2] 23.1% | [3] 12.5% | [4] -3.65% | [5] -4.55% | [6] 53.7%

COc1ccc2oc3cc(NCCN(C)C)ccc3c(=O)c2c1
inactive: [1] -4.65% | [2] -21.7% | [3] -25.6% | [4] 15.9% | [5] -19.9% | [6] -19.3%

N#Cc1nn(CCCl)c(=O)c2ccccc12
inactive: [1] 28.7% | [2] 17.9% | [3] 10% | [4] 12.2% | [5] 12.2% | [6] 15.4%

CC(=O)Nc1nc(C)c(CC/C=C/c2ccc([N+](=O)[O-])cc2)c(=O)[nH]1
inactive: [1] 4.75% | [2] 32.6% | [3] -3.8% | [4] 2.95% | [5] -8.15% | [6] -6.1%

CCOC(=O)c1ccc(C(=N)N)cc1
inactive: [1] 8.4% | [2] 2.2% | [3] 11% | [4] -15.2% | [5] 11.2% | [6] 5.55%

CCCCCCC#CC(=O)OCCCC
inactive: [1] -9.8% | [2] -14.9% | [3] 6.05% | [4] -20% | [5] -21.5% | [6] -16.4%

COCCCC12C=C(OC)C(=O)C=C1OC(c1cc(OC)c(OC)c(OC)c1)C2C (stereo unspecified)
inactive: [1] 0% | [2] -13.1% | [3] -36% | [4] -18% | [5] -32.5% | [6] -14.5%

O=C(O)CCc1cccc2ccccc12
inactive: [1] 30.1% | [2] 10.8% | [3] 32.7% | [4] 14.4% | [5] 3.35% | [6] 35.3%

COC(=O)c1cc(C(=O)OC)cc([N+](=O)[O-])c1
inactive: [1] -6.4% | [2] -21.9% | [3] 8.75% | [4] 20.4% | [5] -38.5% | [6] 0.05%

CCCC(=O)Oc1ccc(CC)cc1
inactive: [1] 25.5% | [2] 15.4% | [3] 8.75% | [4] -20.4% | [5] 14.5% | [6] 20.9%

CN(C)c1ccc(C(=N)c2ccc(N(C)C)cc2)cc1
inactive: [1] -3.85% | [2] 4.9% | [3] -6% | [4] -35.5% | [5] 5.45% | [6] -0.15%

C[N+](C)(Cc1cccc(Cl)c1)c1nnn[n-]1
inactive: [1] -9.75% | [2] -18.9% | [3] -7.05% | [4] -22.6% | [5] -7.4% | [6] -9.5%

Cc1ccc(N=Cc2cc(Br)ccc2O)cc1Cl
active: [1] 98.6% | [2] 99% | [3] 99.1% | [4] 95% | [5] 98.7% | [6] 96.8%

CSc1ncc(C=O)n1Cc1ccccc1
inactive: [1] -4.35% | [2] 6.7% | [3] 0.3% | [4] -34.5% | [5] 2.15% | [6] 5.6%

O=C(c1ccncc1)n1nc(-c2ccccc2)c(N=Nc2ccccc2[N+](=O)[O-])c1-c1ccccc1
inactive: [1] -1.75% | [2] -16.8% | [3] -9.3% | [4] 1.65% | [5] 30.3% | [6] 1%

C/C=C(/C(=O)NC(N)=O)C(C)C
inactive: [1] -3.65% | [2] 3.15% | [3] -20.1% | [4] -48.3% | [5] -2.55% | [6] -2.85%

COC1OC(CO)C(O)C(NC(=O)[C@H](Cc2ccc(O)cc2)NC(=O)OCc2ccccc2)C1O (stereo partly specified)
inactive: [1] 8.6% | [2] -3.75% | [3] 3.2% | [4] -6.05% | [5] -0.5% | [6] 7.1%

CC(O)C(NC(=O)C(Cc1ccc(O)cc1)NC(=O)OCc1ccccc1)C(=O)O (stereo not drawn) (Cbz-Tyr-Thr-OH; configuration not given here)
inactive: [1] -9.65% | [2] -4.25% | [3] -2.05% | [4] -35.8% | [5] -4.85% | [6] -0.7%

COc1ccc2nccc(Cl)c2c1
inactive: [1] 12.2% | [2] 12.3% | [3] 1.6% | [4] -6.55% | [5] 15.2% | [6] 6.45%

COc1ccc(C(CC(=O)c2ccccc2)C(=O)c2ccc3c(c2)OCO3)cc1 (stereo unspecified)
inactive: [1] -40% | [2] -50.5% | [3] -38.8% | [4] -12.7% | [5] -0.3% | [6] -31.6%

Nc1ccc(N)c(C(=O)O)c1
inactive: [1] -9.35% | [2] 15.1% | [3] 1.1% | [4] -2.5% | [5] -12.6% | [6] -8.9%
